Where “and” joins values, the source holds several entries; their conditions need not be identical. Equal values may be shown once. Records with an inconclusive call do not appear. Some structures have more than one record in an assay (separate samples or runs), and their calls can disagree. Calls of active or inactive are those of the source. Unless noted, calls come from the whole dose curve.
Legend:
[1] = Nuclear factor erythroid 2-related factor 2/antioxidant responsive element (Nrf2/ARE) small molecule agonists: qHTS cell viability counter screen in human keratinocytes (AID 1919968; active = well fitted curve in the direction sought with a large enough effect in the repeat runs; an effect the other way counts as inactive or inconclusive; note: nearly all actives have a fitted effect of over 55% in size; note: potency is the fitted concentration of half-maximal effect)
Method in brief: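 HaCaT ARE reporter line, 1,500 cells/well; 5 h settle, 37 C/5% CO2; cpd in DMSO pinned; 23 h exposure; CellTiter-Fluor, 1 h; fluorescence.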

[2] = target: Gonadotropin-releasing hormone receptor (Homo sapiens) (UniProt P30968); experiment: Human gonadotropin-releasing hormone receptor (GnRHR) small molecule agonists, calcium flux assay in GnRHR-HEK293 cells (AID 1920063); note: nearly all actives have a fitted effect of over 35% in size; note: potency is the fitted concentration of half-maximal effect
Sequence of Gonadotropin-releasing hormone receptor (Homo sapiens) (P30968 whole entry, looked up): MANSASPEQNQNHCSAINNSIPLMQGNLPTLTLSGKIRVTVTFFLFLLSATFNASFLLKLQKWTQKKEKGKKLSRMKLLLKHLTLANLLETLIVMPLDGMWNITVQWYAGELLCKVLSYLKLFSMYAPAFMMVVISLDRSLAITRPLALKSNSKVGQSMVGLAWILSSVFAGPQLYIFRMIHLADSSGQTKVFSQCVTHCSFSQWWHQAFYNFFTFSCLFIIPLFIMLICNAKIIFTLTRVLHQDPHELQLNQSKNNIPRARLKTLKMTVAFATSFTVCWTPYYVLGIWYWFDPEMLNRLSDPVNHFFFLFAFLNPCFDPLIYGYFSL
Method in brief: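 GnRHR-HEK293, 1500 cells/well, 18 h 37 C/5% CO2; Ca dye 1 h 37 C; cpd pinned (DMSO), agonist mode; kinetic FL 480/540, 3 min, 1 s reads; 15 conc, n=3.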

[3] = target: KiSS-1 receptor (Homo sapiens) (UniProt Q969F8); experiment: Human kisspeptin (KISS1R) small molecule agonists, calcium flux assay in KISS1R-HEK293 cells (AID 1920064; active = well fitted curve in the direction sought with a large enough effect in the repeat runs; an effect the other way counts as inactive or inconclusive)
Sequence of KiSS-1 receptor (Homo sapiens) (Q969F8 whole entry, looked up): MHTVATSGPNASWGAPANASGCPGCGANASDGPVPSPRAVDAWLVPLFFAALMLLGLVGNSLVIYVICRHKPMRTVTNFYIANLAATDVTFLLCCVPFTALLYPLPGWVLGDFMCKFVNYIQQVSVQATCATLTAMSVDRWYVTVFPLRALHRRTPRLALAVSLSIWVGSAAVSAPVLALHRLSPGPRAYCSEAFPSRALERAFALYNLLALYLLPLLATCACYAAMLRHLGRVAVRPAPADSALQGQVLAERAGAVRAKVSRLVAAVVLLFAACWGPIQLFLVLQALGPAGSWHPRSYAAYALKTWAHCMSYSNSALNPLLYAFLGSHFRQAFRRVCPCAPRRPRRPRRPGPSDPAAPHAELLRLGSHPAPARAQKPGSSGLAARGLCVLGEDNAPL
Method in brief: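 Stable human KISS1R HEK293 line; 18 h plating, 37 C/5% CO2; calcium dye 1 h 37 C; compound pin transfer; kinetic fluorescence Ex/Em 480/540, 3 min.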

[4] = G protein-coupled receptor (GPCR) small molecule agonists, calcium flux assay: HEK293 wild type cell line counter screen (AID 1920065)
Method in brief: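 Kinetic fluorescence at Ex/Em 480/540, recorded every second over 3 min, served as the read-out after compound addition. Each compound was tested at 15 concentrations in triplicate on cells pre-loaded with calcium dye for 1 h.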

[5] = p53 small molecule agonists, cell-based qHTS assay with human liver microsomes (AID 1963577);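 note: p53 response element beta-lactamase reporter cells with liver microsomes plus NADPH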
Method in brief: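 Reporter activation was measured by LiveBLAzer fluorescence intensity in p53RE-bla cells, which had been exposed to compounds for 16 h at 37 C alongside 0.5 mg/mL human liver microsomes and 0.5 mg/mL NADPH (final concentrations).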

[6] = p53 small molecule agonists, cell-based qHTS assay with rat liver microsomes (AID 1963578)
Method in brief: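 Compound in DMSO added to p53RE-bla cells 5 h post-plating; rat microsomes/NADPH 0.5 mg/mL final; 16 h, 37 C; LiveBLAzer 2 h RT.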

[7] = p53 small molecule agonists, cell-based qHTS assay with rat liver microsomes: qHTS cell viability counter screen (AID 1963580); note: nearly all actives have a fitted effect of over 45% in size
Method in brief: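 HCT-116 p53RE-bla, 4,000 cells/well, 5 h pre-incubation; cpd + rat liver microsomes 0.5 mg/mL + NADPH 0.5 mg/mL (final); 16 h, 37 C; CellTiter-Glo, 30 min RT; luminescence.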

[8] = p53 small molecule agonists, cell-based qHTS assay: qHTS cell viability counter screen (AID 1963581); note: nearly all actives have a fitted effect of over 45% in size
Method in brief: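 HCT-116 p53RE-bla cells, 4,000/well, plated 5 h before compound pin transfer; 16 h at 37 C; bla substrate 2 h RT; then CellTiter-Glo, 30 min RT, luminescence.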

[9] = p53 small molecule agonists, cell-based qHTS assay (AID 1963582; active = well fitted activation curve with a large enough effect in the signal ratio in the repeat runs, not every such curve was filed as active; the % refers to the signal ratio)
Method in brief: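 Reporter line: p53RE-bla. Pre-incubation 5 h, 37 C, 5% CO2; compound (DMSO, pin tool) 16 h, 37 C; B/G FRET substrate 2 h RT; fluorescence intensity read.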

[10] = target: 5-hydroxytryptamine receptor 2A (Homo sapiens) (UniProt P28223); experiment: 5-hydroxytryptamine receptor 2A (HTR2A) small molecule antagonists, cell-based qHTS assay (AID 1963586); note: nearly all actives have a fitted effect of over 45% in size; note: potency is the fitted concentration of half-maximal effect
Sequence of 5-hydroxytryptamine receptor 2A (Homo sapiens) (P28223 whole entry, looked up): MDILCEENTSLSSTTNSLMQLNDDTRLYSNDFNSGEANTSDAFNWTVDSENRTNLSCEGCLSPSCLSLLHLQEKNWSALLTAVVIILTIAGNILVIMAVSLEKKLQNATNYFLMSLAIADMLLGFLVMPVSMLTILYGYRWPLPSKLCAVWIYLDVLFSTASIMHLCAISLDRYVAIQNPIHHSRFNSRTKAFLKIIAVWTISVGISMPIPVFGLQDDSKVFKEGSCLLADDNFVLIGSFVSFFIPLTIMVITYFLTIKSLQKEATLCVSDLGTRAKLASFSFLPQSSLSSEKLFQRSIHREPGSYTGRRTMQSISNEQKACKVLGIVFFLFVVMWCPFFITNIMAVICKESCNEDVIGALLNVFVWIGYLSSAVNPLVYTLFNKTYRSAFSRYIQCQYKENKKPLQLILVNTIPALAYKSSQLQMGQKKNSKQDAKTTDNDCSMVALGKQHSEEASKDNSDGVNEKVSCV
Method in brief: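 Antagonist-mode intracellular calcium assay: DOI (4 nM) added after 5 min compound pre-incubation at room temperature to dye-loaded HTR2A-CHO cells. Fluorescence followed for 3 min, sampled every second.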

[11] = target: 5-hydroxytryptamine receptor 2A (Homo sapiens) (UniProt P28223); experiment: 5-hydroxytryptamine receptor 2A (HTR2A) small molecule agonists, cell-based qHTS assay (AID 1963587); note: nearly all actives have a fitted effect of over 30% in size; note: potency is the fitted concentration of half-maximal effect
Method in brief: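 Kinetic calcium-flux fluorescence (2 min, 1 sec intervals) after compound addition in agonist mode. HTR2A-CHO cells were cultured 18 h, then dye-loaded 1 h at 37 C.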

[12] = target: Muscarinic acetylcholine receptor M1 (Homo sapiens) (UniProt P11229); experiment: Cholinergic receptor muscarinic 1 (CHRM1) small molecule antagonists, cell-based qHTS assay (AID 1963588); note: nearly all actives have a fitted effect of over 40% in size
Sequence of Muscarinic acetylcholine receptor M1 (Homo sapiens) (P11229 whole entry, looked up): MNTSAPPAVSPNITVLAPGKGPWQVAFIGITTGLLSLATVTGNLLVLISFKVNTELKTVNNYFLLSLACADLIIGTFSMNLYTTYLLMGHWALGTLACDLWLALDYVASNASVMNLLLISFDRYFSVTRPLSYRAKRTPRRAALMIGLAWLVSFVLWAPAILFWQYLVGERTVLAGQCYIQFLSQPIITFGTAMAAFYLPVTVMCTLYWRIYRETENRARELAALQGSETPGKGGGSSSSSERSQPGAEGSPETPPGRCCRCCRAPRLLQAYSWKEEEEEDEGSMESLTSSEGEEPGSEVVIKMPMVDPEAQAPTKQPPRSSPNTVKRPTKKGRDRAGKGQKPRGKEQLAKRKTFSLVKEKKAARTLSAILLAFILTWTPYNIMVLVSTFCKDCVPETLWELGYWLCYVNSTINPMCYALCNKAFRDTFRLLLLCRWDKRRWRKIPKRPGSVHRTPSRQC
Method in brief: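 CHRM1-CHO calcium-flux assay, antagonist mode. Cells were seeded 18 h, dye-loaded 1 h at 37 C and given compound for 5 min at RT, then acetylcholine was added at 50nM. FDSS fluorescence was read 3 min; 15 concentrations, three runs.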

[13] = target: Muscarinic acetylcholine receptor M1 (Homo sapiens) (UniProt P11229); experiment: Cholinergic receptor muscarinic 1 (CHRM1) small molecule agonists, cell-based qHTS assay (AID 1963589); note: nearly all actives have a fitted effect of over 35% in size
Method in brief: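 Human M1 in stable CHO line; 18 h plating, 1 h dye load 37 C; cpd added (agonist mode); Ca2+ fluorescence kinetic read, 1 s intervals; 15 conc, 3 runs.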

[14] = cAMP Responsive Elements (CRE) small molecule agonists, cell-based qHTS assay (AID 1963590)
Method in brief: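 HEK 293T CRE-bla, 2,000 cells/well, 18 h preincubation 37 C/5% CO2; cpds (DMSO) pinned, 3 h; LiveBLAzer B/G FRET substrate, 2 h RT.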

[15] = cAMP Responsive Elements (CRE) small molecule antagonists, cell-based qHTS assay (AID 1963591; active = well fitted inhibition curve with a large enough effect in the signal ratio in the repeat runs, not every such curve was filed as active; the % refers to the signal ratio)
Method in brief: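 Beta-lactamase reporter read by FRET substrate (LiveBLAzer B/G) after 2 h at room temperature. CRE-bla HEK293T cells had received compound plus 0.25 uM (final) NKH477 for 3 h at 37 °C.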

[16] = target: Beta-2 adrenergic receptor (Homo sapiens) (UniProt P07550); experiment: Adrenergic beta2 receptor (ADRB2) small molecule antagonists, cell-based qHTS assay (AID 1963592); note: series mostly up to about 92 µM; nearly all actives have a fitted effect of over 50% in size
Sequence of Beta-2 adrenergic receptor (Homo sapiens) (P07550 whole entry, looked up): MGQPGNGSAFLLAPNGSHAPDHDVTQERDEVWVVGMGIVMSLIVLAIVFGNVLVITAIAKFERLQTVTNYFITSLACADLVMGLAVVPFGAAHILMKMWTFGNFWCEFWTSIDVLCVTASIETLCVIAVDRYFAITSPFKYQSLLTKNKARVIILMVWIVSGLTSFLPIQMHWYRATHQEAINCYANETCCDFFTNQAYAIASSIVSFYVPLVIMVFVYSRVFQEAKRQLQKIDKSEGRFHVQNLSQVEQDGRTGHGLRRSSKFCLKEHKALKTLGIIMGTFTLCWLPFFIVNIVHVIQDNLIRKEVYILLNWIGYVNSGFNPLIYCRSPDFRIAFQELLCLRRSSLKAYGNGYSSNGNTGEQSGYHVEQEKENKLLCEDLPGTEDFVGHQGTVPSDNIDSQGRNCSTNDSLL
Method in brief: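 Cells (CHO, stable ADRB2 overexpression) incubated 18-20hr at 37C; compounds added from DMSO; agonist mix (1nM isoproterenol, 100uM IBMX, 25uM Ro-20-1724) added; 0.5hr RT; d2-cAMP and anti-cAMP-cryptate added; 1hr RT; 665/615 nm read.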

[17] = target: Beta-2 adrenergic receptor (Homo sapiens) (UniProt P07550); experiment: Adrenergic beta2 receptor (ADRB2) small molecule agonists, cell-based qHTS assay (AID 1963593);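 note: CHO cells stably overexpressing human ADRB2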
Method in brief: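 CHO cells stably over-expressing ADRB2 were plated overnight at 37C, then dosed with compounds plus a stimulation mix containing 100uM IBMX and 25uM Ro-20-1724 for 0.5hr at room temperature. cAMP was measured by HTRF competition, 1hr.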

[18] = target: D(2) dopamine receptor (Homo sapiens) (UniProt P14416); experiment: Dopamine D2 receptor (DRD2) small molecule agonists, cell-based qHTS assay (AID 1963594); note: nearly all actives have a fitted effect of over 35% in size
Sequence of D(2) dopamine receptor (Homo sapiens) (P14416 whole entry, looked up): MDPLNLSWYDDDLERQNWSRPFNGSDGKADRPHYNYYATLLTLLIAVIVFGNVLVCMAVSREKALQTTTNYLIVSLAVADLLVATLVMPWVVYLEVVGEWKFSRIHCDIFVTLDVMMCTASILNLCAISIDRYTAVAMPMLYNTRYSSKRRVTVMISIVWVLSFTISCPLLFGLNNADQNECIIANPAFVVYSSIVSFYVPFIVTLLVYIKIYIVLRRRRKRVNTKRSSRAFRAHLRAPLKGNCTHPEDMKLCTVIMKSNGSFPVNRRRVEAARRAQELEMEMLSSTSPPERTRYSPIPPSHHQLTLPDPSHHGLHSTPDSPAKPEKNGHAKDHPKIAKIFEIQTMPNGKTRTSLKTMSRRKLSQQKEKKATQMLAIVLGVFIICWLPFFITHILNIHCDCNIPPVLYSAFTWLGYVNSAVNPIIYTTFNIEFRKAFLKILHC
Method in brief: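 cAMP accumulation in DRD2-HEK293 cells measured by HTRF after 1 h detection; compounds added 10 min before NKH477 (200nM […]) forskolin-analogue stimulation, 30 min at room temperature, with Ro20-1724 present at 0.1 mM final.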

[19] = target: D(2) dopamine receptor (Homo sapiens) (UniProt P14416); experiment: Dopamine D2 receptor (DRD2) small molecule antagonists, cell-based qHTS assay (AID 1963595; active = well fitted inhibition curve with a large enough effect in the signal ratio in the repeat runs, with a control signal flat; the % refers to the signal ratio; note: potency is the fitted concentration of half-maximal effect)
Method in brief: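 HEK293 cells stably expressing DRD2 were preincubated with 0.1 mM Ro20-1724, then with compound for 10 min at room temperature. Cells were stimulated with 200 nM NKH477 plus 12 nM quinpirole for 30 min, and cAMP was read by HTRF.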

[20] = p53 small molecule agonists, cell-based qHTS assay with human liver microsomes: qHTS cell viability counter screen (AID 1963579); note: nearly all actives have a fitted effect of over 45% in size; note: potency is the fitted concentration of half-maximal effect
Method in brief: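 HLM-supplemented (0.5 mg/mL final) and NADPH-supplemented (0.5 mg/mL final) p53RE-bla cultures, 4,000 cells per well, were dosed with compounds in DMSO for 16 h at 37 C; luminescent ATP detection (CellTiter-Glo, 30 min, room temperature) quantified surviving cells.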

Measured: Potency

Cc1ncc(CNC(=O)N(CCCl)N=O)c(N)n1
not listed: [20]
inactive: all other assays above

CCNc1nc(NC(C)(C)C)nc(SC)n1
not listed: [11] | [15] | [17]
inactive: all other assays above

O=C(O)C(Cl)(Cl)Br
not listed: [14]
inactive: all other assays above

O=C1C(Cl)=C(Cl)C(=O)c2ccccc21
active: [1] 24.4 µM and 48.6 µM | [2] 34.8 µM | [20] 14.5 µM | [10] 26.6 µM | [19] 21.7 µM
not listed: [7] | [11] | [14] | [15] | [16] | [17]
inactive: all other assays above

COc1ccc(CO)cc1
inactive: all assays above

CN=C=S
44 µM (active) and inactive: [11]
not listed: [7] | [18]
inactive: all other assays above

O=[N+]([O-])c1ccc(Cl)cc1
inactive: all assays above

COc1ccc2c3c1O[C@H]1[C@@H](O)C=C[C@H]4[C@@H](C2)N(C)CC[C@@]341
inactive: all assays above

c1ccc(N=NNc2ccccc2)cc1
not listed: [10] | [13] | [17]
inactive: all other assays above

CCN(Cc1ccc(Cl)nc1)/C(=C/[N+](=O)[O-])NC
not listed: [17]
inactive: all other assays above

c1ccc(N2CCNCC2)cc1
active: [10] 0.818 µM | [11] 601 nM
not listed: [12] | [13]
inactive: all other assays above

CON(C)C(=O)Nc1ccc(Cl)c(Cl)c1
not listed: [11]
inactive: all other assays above

C1CS1
not listed: [15] | [17] | [20]
inactive: all other assays above

CCC[CH2][Sn]([Cl])([Cl])[Cl]
not listed: [12] | [17] | [19]
inactive: all other assays above
